Structures can show the parent of a compound that is named as a salt.
Test system: Saccharomyces cerevisiae BY4741 SeMeCo community
Test: z-score of prototroph abundance vs DMSO median; higher = larger share of this subpopulation than in DMSO controls
Settings: 10 µM; 24 h; SM minimal medium; subpopulation (auxotrophy): Prototroph
Outline: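 Subpopulation abundance was reported as a z-score against the median of vehicle wells. The Saccharomyces cerevisiae BY4741 community, carrying four plasmids that each restored one auxotrophy and encoded a distinct fluorescent protein, was grown 24 h in minimal SM medium in 384-well plates holding library drugs at 10 µM final. Cells were paraformaldehyde-fixed and imaged by automated confocal microscopy, with single-auxotroph fluorescent strains used for thresholds and autofluorescence correction.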

SMILES | z-score of prototroph abundance
CN[C@@H]1[C@H](O[C@H]2[C@H](O[C@H]3[C@H](O)[C@@H](O)[C@H](NC(=N)N)[C@@H](O)[C@@H]3NC(=N)N)O[C@@H](C)[C@]2(O)CO)O[C@@H](CO)[C@H](O)[C@H]1O [Dihydrostreptomycin sulfate] | 0.5
C=CCc1ccc(O)c(-c2ccc(O)c(CC=C)c2)c1 [Honokiol] | 1.92
COCCCN1CCC(NC(=O)c2cc(Cl)c(N)c3c2OCC3)CC1 [Prucalopride] | -0.29
COCC(=O)Nc1cc(Sc2ccccc2)ccc1N=C(NC(=O)OC)NC(=O)OC [Febantel] | -0.31
Cc1ccsc1/C=C/C1=NCCCN1C [Morantel tartrate] | 0.27
CCn1cc(C(=O)O)c(=O)c2cc(F)c(N3CCNCC3)cc21 [Norfloxacin] | 0.05
CC[C@H]1OC(=O)C[C@@H](O)[C@H](C)[C@@H](O[C@@H]2O[C@H](C)[C@@H](O[C@H]3C[C@@](C)(O)[C@@H](O)[C@H](C)O3)[C@H](N(C)C)[C@H]2O)[C@@H](CC=O)C[C@@H](C)C(=O)/C=C/C(C)=C/[C@@H]1CO[C@@H]1O[C@H](C)[C@@H](O)[C@@H](OC)[C@H]1OC [Tylosin] | -1.25
COC(=O)C1=C(C)NC(C)=C(C(=O)OC2CCCN(Cc3ccccc3)C2)C1c1cccc([N+](=O)[O-])c1 (stereo unspecified) [Benidipine HCl] | -0.13
CC1=C[C@H]2C(=O)O[C@H]3C[C@@H](C/C=C(\C)C[C@@H](C)/C=C/C=C4\CO[C@H](/C1=N\O)[C@@]42O)O[C@@]1(CC[C@H](C)[C@@H](C)O1)C3.CC[C@H]1O[C@]2(CC[C@@H]1C)C[C@@H]1C[C@@H](C/C=C(\C)C[C@@H](C)/C=C/C=C3\CO[C@@H]4/C(=N\O)C(C)=C[C@@H](C(=O)O1)[C@]34O)O2 [Milbemycin Oxime] | 0.31
CC1=Nc2ccc(Cl)cc2S(=O)(=O)N1 [Diazoxide] | 0.72
O=C(O)c1cc(O)c2c(c1)[C@H]([C@H]1c3cc(C(=O)O)cc(O)c3C(=O)c3c(O[C@@H]4O[C@H](CO)[C@@H](O)[C@H](O)[C@H]4O)cccc31)c1cccc(O[C@@H]3O[C@H](CO)[C@@H](O)[C@H](O)[C@H]3O)c1C2=O [Sennoside A] | 0.91
Oc1ccc([C@H]2COc3cc(O)ccc3C2)cc1 [Equol] | 0.13
COc1ccc2cc(CCC(C)=O)ccc2c1 [Nabumetone] | 1
CO/N=C(\C(=O)N[C@@H]1C(=O)N2C(C(=O)O)=C(CSc3nc(=O)c(O)nn3C)CS[C@H]12)c1csc(N)n1 [Ceftriaxone Sodium Trihydrate] | 0.45
CO/N=C(\C(=O)N[C@@H]1C(=O)N2C(C(=O)OC(C)OC(C)=O)=C(COC(N)=O)CS[C@H]12)c1ccco1 (stereo partly specified) [Cefuroxime axetil] | -0.04
CCCCCOc1ccccc1/C(=C\SC)n1ccnc1 [Neticonazole Hydrochloride] | -8.79
CC(C(=O)O)c1ccc2c(c1)[nH]c1ccc(Cl)cc12 (stereo unspecified) [Carprofen] | 3.42
CCC(C)n1ncn(-c2ccc(N3CCN(c4ccc(OCC5COC(Cn6cncn6)(c6ccc(Cl)cc6Cl)O5)cc4)CC3)cc2)c1=O (stereo unspecified) [Itraconazole] | -10.4

SMILES | z-score of prototroph abundance
C=CCN1CCCC1CNC(=O)c1cc2nn[nH]c2cc1OC (stereo unspecified) [Alizapride HCl] | -0.2
CO/N=C(\C(=O)N[C@@H]1C(=O)N2C(C(=O)O)=C(CSc3nc(C)c(CC(=O)O)s3)CS[C@H]12)c1csc(N)n1 [Cefodizime Sodium] | 0.26
C[C@H](NCc1ccc(OCc2cccc(F)c2)cc1)C(N)=O [Safinamide Mesylate] | -0.78
Cc1ccnc(NS(=O)(=O)c2ccc(N)cc2)n1 [Sulfamerazine] | -1.15
C=C[C@H]1CN2CC[C@H]1C[C@@H]2[C@@H](O)c1ccnc2ccc(OC)cc12 [Quinidine sulfate] | -1.18
O=C(Nc1ccc(Oc2ccc(Cl)cc2)c(Cl)c1)c1cc(I)cc(I)c1O [Rafoxanide] | 0.24
COC(=O)Nc1nc2cc(C(=O)c3ccccc3)ccc2[nH]1 [Mebendazole] | -1.69
Nc1nc(N)c2nc(-c3ccccc3)c(N)nc2n1 [Triamterene] | 3.28
CC(=O)N1CCN(c2ccc(OCC3COC(Cn4ccnc4)(c4ccc(Cl)cc4Cl)O3)cc2)CC1 (stereo unspecified) [Ketoconazole] | 0.99
Cc1onc(-c2ccccc2)c1C(=O)N[C@@H]1C(=O)N2[C@@H]1SC(C)(C)[C@@H]2C(=O)O [Oxacillin sodium monohydrate] | -0.42
CC[C@H]1OC(=O)[C@H](C)[C@@H](O[C@H]2C[C@@](C)(OC)[C@@H](O)[C@H](C)O2)[C@H](C)[C@@H](O[C@@H]2O[C@H](C)C[C@H](N(C)C)[C@H]2O)[C@](C)(O)C[C@@H](C)C(=O)[C@H](C)[C@@H](O)[C@]1(C)O [Erythromycin thiocyanate] | 0.64
CO[C@@]1(NC(=O)CSC[C@@H](N)C(=O)O)C(=O)N2C(C(=O)O)=C(CSc3nnnn3C)CS[C@@H]21 [Cefminox Sodium] | -0.58
CNCCCC1c2ccccc2C=Cc2ccccc21 [Protriptyline hydrochloride] | -0.57
CC1CCc2c(N3CCC(O)CC3)c(F)cc3c(=O)c(C(=O)O)cn1c23 (stereo unspecified) [Nadifloxacin] | -0.14
C[n+]1ccccc1/C=N/O [Pralidoxime chloride] | -0.28
Oc1ccc(Cl)c2cccnc12 [Cloxiquine] | -17.6
N[C@H]1CONC1=O [L-Cycloserine] | -1.74
CCN(CC)CC#CCOC(=O)C(O)(c1ccccc1)C1CCCCC1 (stereo unspecified) [Oxybutynin chloride] | 1.15
